Experimental findings from PubChem BioAssay are described below.

Results filed as inconclusive are left out. Activity calls are given as the source filed them.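 The calls were made as follows, unless noted: active = differentiation response of at least 50%, scaled between solvent and reference control, from cells with both markers; inactive = the rest.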

Experiment [1] in a line: yeast TOR pathway RPL19A-GFP modulators, primary screen, cell-based, S. cerevisiae, multiplex flow cytometry (AID 1862; in the data active = percent of DMSO control GFP below about 86%;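 also: lower values mimic rapamycin by blocking the RPL19A rise seen in DMSO cells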). Conditions: S. cerevisiae RPL19A-GFP strain, flow cytometry fluorescence, 3 h; at 10 µM; stronger effect = lower value. (In general: A flow cytometer gives signals particle by particle.)
Experiment [2] can be described thus: modulators of MEP2-GFP levels in yeast, primary screen, S. cerevisiae, multiplex flow cytometry (AID 1867;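 active = GFP response, as percent of the DMSO control, above the screen-wide mean plus 3 SD, about 139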;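 also: median GFP channel fluorescence of barcode-gated MEP2-GFP cells measured by flow cytometry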). Conditions: S. cerevisiae MEP2-GFP strain, 3 h, at 10 µM, stronger effect = higher value, 100% means same as DMSO wells.
A short description of experiment [3]: modulators of CIT2-GFP expression in yeast, primary screen, S. cerevisiae, GFP fusion, multiplex flow cytometry (AID 1870;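 active = percent response above a set limit, the screen-wide mean plus 3 SD, cut at about 130% in these data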;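 also: barcoded CIT2-GFP strain pooled with four other GFP strains with rapamycin as positive control; median GFP fluorescence per well over plate mean of DMSO wells so 100% = DMSO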). Conditions: 3 h, at 10 µM, stronger effect = higher value.
A short description of experiment [4]: modulators of LAP4-GFP expression in yeast, primary screen, S. cerevisiae, multiplex flow cytometry (AID 1873;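 active = GFP signal, as percent of the solvent control, above the screen mean plus 3 SD, about 149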). Conditions: 3 h, at 10 µM, stronger effect = higher value.
Experiment [5] can be described thus: modulators of AGP1-GFP expression in yeast TOR pathway, primary screen, cell-based, multiplex flow cytometry, S. cerevisiae (AID 1887;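 active = GFP signal above the screen-wide mean plus 3 SD, that is over about 124.5% of the solvent control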;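 also: AGP1-GFP fusion strain of S. cerevisiae within a five-strain barcoded multiplex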). Conditions: 3 h, at 10 µM, stronger effect = higher value.
Experiment [6] is described as follows: inhibitors of CD8+ T cell-vesicle binding, pilot screen, LFA-1/ICAM-1 modulator project, MLPCN validation set, flow cytometry (AID 2523;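 active = response below a set limit, under 55% cells CD8-positive and vesicle-bound, and CD8 cells' 90th-percentile brightness under 279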;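 as to vesicle binding response: mean PE anti-B7-1 fluorescence of CD8+ cells relative to row control; 100% = QL9-loaded vesicles with DMSO vehicle in the same plate row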). Conditions: 2C mouse CD8+ T cells, at 7 µM, stronger effect = lower value; double positive events: measured here: CD8+/vesicle+ event percentage.
Experiment [7] has as its target Integrin beta-1 (Homo sapiens) + Integrin alpha-4 (Homo sapiens) (UniProt P13612+P05556). The experiment can be described thus: inhibition of HUTS-21 binding to VLA-4, pilot screen, VLA-4 allosteric modulator project, U937 cells, HUTS-21 mAb, flow cytometry, validation set (AID 2674;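 active = inhibition above 50%, about 3 SD of the validation set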;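 also: antibody binding induced by the VLA-4 ligand LDV present at three times its Kd; 0% = LDV ligand with antibody and no compound and 100% = antibody without LDV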). Particulars: HUTS-21 LIBS mAb binding, at 6.7 µM, stronger effect = higher value, binding induced by LDV ligand.

The nature of experiment [8]: superoxide lowering in aged yeast cells, pilot screen, validation compound set (AID 2706;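 active = superoxide response below 65% of plate, a cut near 3 SD across the whole screen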;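 also: yeast exposed to compound for one week at 30 degrees C before staining; 100% = mean of all compound wells on the same plate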). Particulars: S. cerevisiae aging, superoxide DHE fluorescence; at 10 µM, stronger effect = lower value.
Experiment [9] deals with Beta-adrenergic receptor kinase 1 (Homo sapiens) (UniProt P25098). The experiment can be described thus: GRK2 binders displacing RNA aptamer, biochemical, validation, human GRK2, bead flow cytometry (AID 488806;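 active = aptamer binding inhibition above 30%, about 3 SD of noise from non-fluorescent compounds; inactive = inhibition at or below 30%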). Particulars: bead-bound GRK2, FAM-aptamer displacement, at 10 µM, stronger effect = higher value.
Sequence of Beta-adrenergic receptor kinase 1 (Homo sapiens) (P25098 whole entry, looked up): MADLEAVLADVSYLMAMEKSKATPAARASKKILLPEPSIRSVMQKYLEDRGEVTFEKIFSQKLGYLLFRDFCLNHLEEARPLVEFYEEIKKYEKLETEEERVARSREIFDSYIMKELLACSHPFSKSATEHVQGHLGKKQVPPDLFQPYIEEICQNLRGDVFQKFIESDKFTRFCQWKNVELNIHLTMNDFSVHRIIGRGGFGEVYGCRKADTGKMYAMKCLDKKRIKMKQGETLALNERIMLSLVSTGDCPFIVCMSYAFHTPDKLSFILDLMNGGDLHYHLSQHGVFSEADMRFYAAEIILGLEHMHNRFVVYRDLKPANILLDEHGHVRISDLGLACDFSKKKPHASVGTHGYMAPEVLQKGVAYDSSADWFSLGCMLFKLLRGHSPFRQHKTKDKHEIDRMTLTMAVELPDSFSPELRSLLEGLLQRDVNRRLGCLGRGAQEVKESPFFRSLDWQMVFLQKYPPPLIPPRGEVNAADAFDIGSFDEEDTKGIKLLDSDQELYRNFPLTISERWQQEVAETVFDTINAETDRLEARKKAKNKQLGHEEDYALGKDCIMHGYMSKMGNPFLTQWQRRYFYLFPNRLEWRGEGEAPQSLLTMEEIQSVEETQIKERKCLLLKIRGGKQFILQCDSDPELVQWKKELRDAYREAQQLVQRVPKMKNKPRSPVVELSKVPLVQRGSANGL
For experiment [10], the target named is AP-2 complex subunit beta (Homo sapiens) (UniProt P63010). The experiment can be described thus: inhibitors of arrestin peptide binding to AP2, pilot screen, biochemical, validation set, GST-AP2 beads, flow cytometry (AID 504541;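 active = inhibition above 54%, about 3 SD of non-fluorescent compounds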;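 also: AP2 carries R879A mutation and is captured from E. coli lysate; bead-bound FITC arrestin peptide fluorescence measuring arrestin peptide binding to AP2; 0% = DMSO wells and 100% = excess unlabeled arrestin peptide control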). Conditions: FITC arrestin peptide, at 10 µM, stronger effect = higher value, AP2 beta2 appendage fragment, R879A mutant.
Sequence of AP-2 complex subunit beta (Homo sapiens) (P63010 whole entry, looked up, the tested form may be a part, one chain of several): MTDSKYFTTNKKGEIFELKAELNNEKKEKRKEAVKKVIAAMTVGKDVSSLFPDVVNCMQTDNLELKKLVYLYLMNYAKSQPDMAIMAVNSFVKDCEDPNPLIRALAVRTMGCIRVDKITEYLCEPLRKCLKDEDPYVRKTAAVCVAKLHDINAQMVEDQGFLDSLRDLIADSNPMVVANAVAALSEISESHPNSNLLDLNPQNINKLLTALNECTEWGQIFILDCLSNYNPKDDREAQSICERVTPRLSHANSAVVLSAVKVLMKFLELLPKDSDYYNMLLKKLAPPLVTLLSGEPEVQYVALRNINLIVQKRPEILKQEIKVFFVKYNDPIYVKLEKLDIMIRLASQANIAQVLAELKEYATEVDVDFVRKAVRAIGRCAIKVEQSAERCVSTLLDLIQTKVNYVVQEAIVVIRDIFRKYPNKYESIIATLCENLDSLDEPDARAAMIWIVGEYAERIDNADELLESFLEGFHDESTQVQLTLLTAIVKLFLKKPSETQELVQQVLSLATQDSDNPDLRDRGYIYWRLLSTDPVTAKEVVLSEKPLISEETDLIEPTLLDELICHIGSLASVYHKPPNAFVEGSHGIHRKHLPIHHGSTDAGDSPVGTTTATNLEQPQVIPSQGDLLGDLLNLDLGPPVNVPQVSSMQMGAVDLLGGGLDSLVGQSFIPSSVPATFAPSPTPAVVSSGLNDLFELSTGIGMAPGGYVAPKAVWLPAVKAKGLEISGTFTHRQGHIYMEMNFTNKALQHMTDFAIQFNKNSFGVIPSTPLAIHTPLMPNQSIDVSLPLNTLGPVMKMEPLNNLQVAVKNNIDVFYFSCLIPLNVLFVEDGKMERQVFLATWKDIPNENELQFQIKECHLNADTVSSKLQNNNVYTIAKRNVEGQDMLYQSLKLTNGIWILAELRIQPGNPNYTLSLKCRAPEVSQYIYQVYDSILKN
Experiment [11] is described as follows: yeast V-ATPase proton transport modulators, S. cerevisiae, pHLuorin, HTS validation (AID 504600; in the data active = response above about 15%;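 also: plate controls were DMSO for no effect and reference compound for full effect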). Conditions: S. cerevisiae pHLuorin cytosolic pH, at 10 µM, stronger effect = higher value.
Experiment [12] deals with anti-desmoglein-3 scFv antibody binding to human DSG3. The experiment can be described thus: inhibitors of anti-DSG3 scFv binding to DSG3, pilot screen, biochemical, validation compound set, bead-based, flow cytometry (AID 588368;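 active = binding below the plate cutoff, the plate median minus 3 SD, with a reading above zero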;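 also: signal is the median channel fluorescence of bead-bound GFP antibody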). Conditions: Protein G beads, DSG3-Fc, scFv-GFP binding, at 10 µM, stronger effect = lower value.
The nature of experiment [13]: inhibitors of fungal efflux pumps CDR1, CDR2, MDR1, pilot screen, validation compound set, multiplex, phenotypic (AID 588506;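 active = efflux inhibition above 0.42, the validation set average plus 4 SD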;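 also: Nile Red retained in cells so higher fluorescence means more efflux inhibition; 0 = negative control wells and 1 = enniatin B 25 µM full block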). Conditions: S. cerevisiae pump-expressing triplex, Nile Red efflux flow cytometry; at 10 µM; stronger effect = higher value; the pumps come from Candida albicans.
Experiment [14] concerns the target ATP-binding cassette sub-family B member 6 (Homo sapiens) (UniProt Q9NP58). The experiment can be described thus: ABCB6 transporter inhibitors, pilot screen, K562-ABCB6 cells, flow cytometry, validation set (AID 588550;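 active = inhibition above the screen-wide mean plus 3 SD, about 51%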;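 also: 0% = DMSO wells and 100% = benzethonium chloride 70 µM positive control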). Particulars: K562-ABCB6 porphyrin accumulation, 1 h, at 10 µM, stronger effect = higher value.
Experiment [15] is described as follows: promoters of myeloid differentiation in arrested cells, primary screen, cell-based, GFP/MAC1 double positive, flow cytometry, validation set (AID 588685).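 Also: compound exposure lasts four days before antibody staining and flow analysis; 0% = DMSO wells and 100% = 5 µM fulvestrant positive control.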 Conditions: ER-HoxA9 marrow cells, stronger effect = higher value, normalized: vehicle 0, fulvestrant 100.
Experiment [16] addresses Beta-2 adrenergic receptor (Homo sapiens) (UniProt P07550). The experiment can be described thus: beta2AR agonists driving receptor internalization, pilot screen, cell-based, FAP fluorogen, flow cytometry, validation set (AID 504459;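 active = percent response above 42, roughly 3 SD of non-fluorescent test compounds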;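 also: agonist-driven loss of surface beta2AR via internalization measured by FAP dye flow cytometry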). Particulars: Am2.2-beta2AR cells, FAP surface receptor flow cytometry; at 10 µM; stronger effect = higher value.

Sequence of ATP-binding cassette sub-family B member 6 (Homo sapiens) (Q9NP58 whole entry, looked up): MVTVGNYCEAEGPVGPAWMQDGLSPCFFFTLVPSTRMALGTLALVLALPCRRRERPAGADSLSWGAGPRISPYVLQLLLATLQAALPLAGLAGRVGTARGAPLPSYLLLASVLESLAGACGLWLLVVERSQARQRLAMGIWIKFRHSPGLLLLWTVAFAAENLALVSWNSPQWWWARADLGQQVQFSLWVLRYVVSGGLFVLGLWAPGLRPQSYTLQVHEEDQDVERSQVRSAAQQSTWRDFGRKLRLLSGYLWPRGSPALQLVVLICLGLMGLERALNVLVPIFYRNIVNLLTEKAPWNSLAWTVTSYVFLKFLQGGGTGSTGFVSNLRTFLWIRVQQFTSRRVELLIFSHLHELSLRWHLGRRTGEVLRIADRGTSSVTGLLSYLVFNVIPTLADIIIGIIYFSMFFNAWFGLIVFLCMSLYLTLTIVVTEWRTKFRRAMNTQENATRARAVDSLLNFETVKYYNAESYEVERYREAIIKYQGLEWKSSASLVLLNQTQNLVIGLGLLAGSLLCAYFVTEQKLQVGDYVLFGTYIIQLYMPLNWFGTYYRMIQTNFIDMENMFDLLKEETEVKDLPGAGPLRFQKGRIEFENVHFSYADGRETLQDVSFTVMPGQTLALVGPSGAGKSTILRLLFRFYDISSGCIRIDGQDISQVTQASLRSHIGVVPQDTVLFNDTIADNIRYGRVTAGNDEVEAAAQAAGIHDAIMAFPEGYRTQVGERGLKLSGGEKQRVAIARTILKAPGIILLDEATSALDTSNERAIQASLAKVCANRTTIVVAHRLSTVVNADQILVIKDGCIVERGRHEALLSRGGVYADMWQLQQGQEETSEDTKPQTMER
Sequence of Integrin beta-1 (Homo sapiens) + Integrin alpha-4 (Homo sapiens) (P05556 whole entry, looked up): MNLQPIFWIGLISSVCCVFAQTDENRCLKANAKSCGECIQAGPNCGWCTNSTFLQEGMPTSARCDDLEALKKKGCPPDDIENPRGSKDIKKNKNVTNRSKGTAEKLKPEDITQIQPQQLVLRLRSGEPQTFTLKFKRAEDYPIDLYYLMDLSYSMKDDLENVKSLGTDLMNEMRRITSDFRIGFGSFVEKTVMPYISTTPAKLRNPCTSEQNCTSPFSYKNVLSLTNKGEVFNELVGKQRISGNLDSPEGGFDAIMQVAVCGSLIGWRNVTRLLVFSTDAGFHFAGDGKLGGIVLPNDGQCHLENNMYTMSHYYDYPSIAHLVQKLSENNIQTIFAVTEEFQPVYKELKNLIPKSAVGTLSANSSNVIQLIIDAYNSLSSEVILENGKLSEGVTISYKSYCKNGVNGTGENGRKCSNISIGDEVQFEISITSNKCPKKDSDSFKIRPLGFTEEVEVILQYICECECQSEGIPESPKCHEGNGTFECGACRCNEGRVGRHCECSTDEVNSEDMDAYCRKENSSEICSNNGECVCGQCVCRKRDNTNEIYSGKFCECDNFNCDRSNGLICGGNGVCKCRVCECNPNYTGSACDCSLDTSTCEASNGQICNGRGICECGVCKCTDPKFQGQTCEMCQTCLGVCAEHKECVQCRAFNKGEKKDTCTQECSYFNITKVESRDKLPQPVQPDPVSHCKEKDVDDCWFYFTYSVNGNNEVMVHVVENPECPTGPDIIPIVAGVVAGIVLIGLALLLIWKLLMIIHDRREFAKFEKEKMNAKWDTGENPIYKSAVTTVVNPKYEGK
Sequence of Integrin beta-1 (Homo sapiens) + Integrin alpha-4 (Homo sapiens) (P13612 whole entry, looked up): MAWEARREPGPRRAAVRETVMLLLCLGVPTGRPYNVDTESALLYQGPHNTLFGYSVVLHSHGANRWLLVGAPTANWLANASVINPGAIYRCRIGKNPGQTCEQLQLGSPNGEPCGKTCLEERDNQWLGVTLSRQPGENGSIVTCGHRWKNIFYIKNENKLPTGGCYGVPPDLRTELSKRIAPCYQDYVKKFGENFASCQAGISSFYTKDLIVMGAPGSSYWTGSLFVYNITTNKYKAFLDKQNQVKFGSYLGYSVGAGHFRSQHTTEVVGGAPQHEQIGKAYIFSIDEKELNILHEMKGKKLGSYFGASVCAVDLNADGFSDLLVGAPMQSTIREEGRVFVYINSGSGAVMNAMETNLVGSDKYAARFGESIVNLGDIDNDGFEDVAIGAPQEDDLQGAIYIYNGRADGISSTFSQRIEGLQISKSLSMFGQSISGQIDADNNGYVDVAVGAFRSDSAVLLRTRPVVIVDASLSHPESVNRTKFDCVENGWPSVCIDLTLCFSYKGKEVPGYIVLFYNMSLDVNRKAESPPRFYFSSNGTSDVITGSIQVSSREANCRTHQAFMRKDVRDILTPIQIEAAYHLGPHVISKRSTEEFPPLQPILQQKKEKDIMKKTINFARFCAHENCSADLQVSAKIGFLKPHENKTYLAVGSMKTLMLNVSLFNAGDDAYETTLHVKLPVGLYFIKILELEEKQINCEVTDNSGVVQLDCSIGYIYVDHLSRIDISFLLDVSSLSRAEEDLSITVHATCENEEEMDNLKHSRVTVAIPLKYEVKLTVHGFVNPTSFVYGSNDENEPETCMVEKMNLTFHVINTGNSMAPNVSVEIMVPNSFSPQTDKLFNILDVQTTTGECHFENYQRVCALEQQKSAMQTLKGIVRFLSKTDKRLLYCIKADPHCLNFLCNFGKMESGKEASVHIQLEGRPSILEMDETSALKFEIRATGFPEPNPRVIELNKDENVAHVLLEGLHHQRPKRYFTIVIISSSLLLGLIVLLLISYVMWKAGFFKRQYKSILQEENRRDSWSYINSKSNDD
Sequence of Beta-2 adrenergic receptor (Homo sapiens) (P07550 whole entry, looked up): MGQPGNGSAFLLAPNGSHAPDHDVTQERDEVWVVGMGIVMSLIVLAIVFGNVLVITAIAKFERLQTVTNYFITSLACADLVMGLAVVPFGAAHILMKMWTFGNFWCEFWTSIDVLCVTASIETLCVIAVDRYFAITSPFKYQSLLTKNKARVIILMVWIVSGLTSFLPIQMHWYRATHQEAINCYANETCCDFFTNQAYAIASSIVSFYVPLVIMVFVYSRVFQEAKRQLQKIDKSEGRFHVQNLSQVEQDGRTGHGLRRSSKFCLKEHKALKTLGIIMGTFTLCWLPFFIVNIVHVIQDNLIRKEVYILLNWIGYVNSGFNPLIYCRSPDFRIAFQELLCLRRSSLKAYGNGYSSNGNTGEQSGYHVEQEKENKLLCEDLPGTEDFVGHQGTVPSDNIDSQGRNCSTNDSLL

The term inhibition denotes the relative decrease from the control value, in per cent. Turning to `COc1ccc(OCC(=O)N2c3ccc(C)cc3C3CN(C)CCC32)cc1` (stereo not given), the percent of DMSO control GFP in [1] was 104% (inactive). The GFP response vs DMSO in experiment [2] is 101% (inactive); in [4], 98.4% (inactive). For the same compound, in experiment [3], the percent response of DMSO control is 105% (inactive). The GFP response, % of DMSO in [5] was 96.1% (inactive). In addition, the double positive events in experiment [6] was 69.1%. The vesicle binding response in experiment [6] was 238% (inactive). Besides, the values for the inhibition in experiment [7], in experiment [10] and in [14] were 10% (inactive), -6.29% (inactive) and 5% (inactive), respectively. Besides, the superoxide response (% of plate) in [8] was 90.6% (inactive). In addition, the aptamer binding inhibition in [9] was -10% (inactive). In addition, the response in [11] is -0.64% (inactive). Further, the binding (% of control) in experiment [12] was 106% (inactive). Also, the efflux inhibition (fraction of control) in experiment [13] is 0.33 (inactive). In addition, in experiment [15], the differentiation response was 32.1% (inactive).
In the case of `COC(=O)c1ccc(COc2ccc3c(C)c(C)c(=O)oc3c2C)o1`, in [1], the percent of DMSO control GFP was 101% (inactive). In addition, the GFP response vs DMSO in [2] is 97.9% (inactive); in [4], 92.3% (inactive). Besides, in [3], the percent response of DMSO control is 96.9% (inactive). Further, the GFP response, % of DMSO in [5] is 91.6% (inactive). The compound also returned a double positive events in experiment [6] of 57.7%. For the same compound, the vesicle binding response in experiment [6] is 157% (inactive). In addition, the inhibition was 14.7% (inactive) in [7], 4.76% (inactive) in experiment [10] and 11% (inactive) in [14]. Also, the superoxide response (% of plate) in experiment [8] is 96.2% (inactive). Further, the aptamer binding inhibition in [9] is 3% (inactive). In addition, the response in [11] was -2.54% (inactive). The binding (% of control) in experiment [12] was 102% (inactive). Moreover, the efflux inhibition (fraction of control) in experiment [13] was 0.06 (inactive). The differentiation response in experiment [15] is 9.49% (inactive).
Turning to `COc1ccc2c(c1)[nH]c1c(=O)n(Cc3ccccn3)cnc12`, in experiment [1], the percent of DMSO control GFP is 97.7% (inactive). Moreover, the values for the GFP response vs DMSO in [2] and in experiment [4] were 97.7% (inactive) and 106% (inactive), respectively. In experiment [3], the percent response of DMSO control was 101% (inactive). Besides, the GFP response, % of DMSO in experiment [5] is 96.1% (inactive). The double positive events in [6] stood at 64%. In experiment [6], the vesicle binding response is 1600% (inactive). Moreover, the inhibition in experiment [7] is -1.74% (inactive); in experiment [14] it was 3% (inactive). In addition, the superoxide response (% of plate) in experiment [8] is 109% (inactive). Further, the aptamer binding inhibition in [9] is -4% (inactive). Also, the response is 2.42% (inactive) in experiment [16] and -2.14% (inactive) in experiment [11]. Also, in experiment [12], the binding (% of control) was 98% (inactive). Also, the efflux inhibition (fraction of control) in [13] was -0.5 (inactive). Also, in experiment [15], the differentiation response is 10.3% (inactive).
Consider `CCN(CC)Cc1c[nH]c2c(C(=O)OC)cccc12`, for which, in experiment [1], the percent of DMSO control GFP was 98.8% (inactive). Further, the GFP response vs DMSO in [2] is 104% (inactive); in experiment [4], 102% (inactive). For the same compound, in [3], the percent response of DMSO control was 105% (inactive). The GFP response, % of DMSO in [5] was 99.1% (inactive). The compound further returned a double positive events in [6] of 60.2%. Besides, in experiment [6], the vesicle binding response is 183% (inactive). For the same compound, the inhibition in experiment [7] is 10% (inactive); in experiment [10], 12.3% (inactive); in experiment [14], 7% (inactive). Further, in experiment [8], the superoxide response (% of plate) was 98.4% (inactive). Moreover, the aptamer binding inhibition in [9] was 0% (inactive). In addition, the response in [11] is -5.36% (inactive). For the same compound, the binding (% of control) in experiment [12] is 105% (inactive). For the same compound, the efflux inhibition (fraction of control) in experiment [13] was -0.28 (inactive). Moreover, in experiment [15], the differentiation response was -24.4% (inactive).
For `COc1ccc2[nH]cc(C(=O)CCl)c2c1`, in experiment [1], the percent of DMSO control GFP was 103% (inactive). Further, the values for the GFP response vs DMSO in experiment [2] and in experiment [4] were 98.9% (inactive) and 100% (inactive), respectively. In addition, the percent response of DMSO control in [3] is 102% (inactive). The GFP response, % of DMSO in experiment [5] is 102% (inactive). The compound also displayed a double positive events in [6] of 64.8%. Besides, the vesicle binding response in experiment [6] is 172% (inactive). Also, the inhibition in [7] is -3.04% (inactive); in [10], 24.1% (inactive); in experiment [14], 3% (inactive). Besides, the superoxide response (% of plate) in experiment [8] is 101% (inactive). Moreover, the aptamer binding inhibition in experiment [9] was 4% (inactive). In addition, the response in [11] is -6.9% (inactive). The binding (% of control) in [12] was 98.2% (inactive). In addition, the efflux inhibition (fraction of control) in experiment [13] was -0.01 (inactive). Also, in experiment [15], the differentiation response was 0% (inactive).
